In the library only some 1.1% were active in any assay of this set; here they are far more common.
VLA-4 inh – inhibition in a human VLA-4 binding assay. inhibition, % (about 7 µM as worked out from the volumes in the protocol). 330,000 compounds, 0.2% hits. VLA-4 expressing cells, ligand binding flow cytometry. P13612. AID 2557; in the data active = inhibition above about 50%
NTR1 agonist – activates human neurotensin receptor 1. 330,000 compounds, 0.17% hits. NTR1-U2OS beta-arrestin-GFP spot imaging, agonist mode. activation, % at 20 µM. P30989;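 active = activation at or above 40% of the spot to cytoplasm intensity ratio, with at least 20 cells analyzed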;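 also: 0% = DMSO without peptide and 100% = 100 nM NTR1 peptide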
Pemphigus Ab inh – human desmoglein-3 autoantibody binding inhibition. DSG3-coupled beads, scFv-anti-DSG3-GFP binding, flow cytometry; stronger effect = lower value. P32926. 310,000 compounds, 0.48% hits. binding (percent of control), % at 10 µM;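 active = binding more than 3 SD below its plate's average and above zero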;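 also: hits lower antibody fragment binding to DSG3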
AI-2 QS modul – Vibrio harveyi AI-2 quorum sensing modulation; Vibrio harveyi JMH597 AI-2 luminescence/OD600 ratio, 9 h; stronger effect = lower value; strain lacks LuxN and CqsS sensors; 0 = neutral-control median; activity change, % at 7.5 µM; 300,000 compounds, 0.4% hits; AID 2094; in the data active = activity change below about -75%, passing the limit was not always enough;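 also: luminescence divided by OD600 gain over 9 h not by final OD600 alone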
VLA-4 allo CP – confirmation of allosteric modulators of human VLA-4 integrin. shares compounds with VLA-4 inh. AID 2813. U937 cells, HUTS-21 LIBS mAb binding, flow cytometry; LDV ligand present at threefold Kd. inhibition, % at 6.7 µM. 1,300 compounds, 2% hits; in the data active = inhibition above about 40%;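 also: 0% = ligand without compound and 100% = no ligand background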
* = called active by the depositor; i = inactive; . = no result shown.

SMILES | VLA-4 inh | NTR1 agonist | Pemphigus Ab inh | AI-2 QS modul | VLA-4 allo CP
Cc1ccc(OCCSc2nc3ncnc(N)c3[nH]2)cc1 | -9 | 0 | 103 | -3 | .
CC1Sc2ccc(C(=O)OCc3ccccc3Cl)cc2NC1=O (stereo unspecified) | -4 | 7 | 99 | 36 | .
CCC(C)N(C(=O)COC(=O)c1ccc(N)c([N+](=O)[O-])c1)C1CCS(=O)(=O)C1 (stereo unspecified) | . | . | 101 | . | .
CCOc1ccc(CN2CCN(CC(O)Cn3c4ccccc4c4ccccc43)CC2)cc1 (stereo unspecified) | 51* | 39 | 135 | 18 | 10
CCOC(=O)C1CCN(C(=O)c2ccc3c(=O)n4nc(Nc5ccccc5OC)sc4nc3c2)CC1 | . | . | 102 | . | .
CCCCCCNC1=NCCS1 | 53* | 1 | 101 | 12 | -2
O=C(C1CC(=O)N(c2ccc(Cl)cc2)C1)N1CCN(Cc2ccc3c(c2)OCO3)CC1 (stereo unspecified) | 4 | 0 | 98 | 15 | .
COc1cc(OC)cc(C(=O)NNC(=O)C2CCC2)c1 | . | . | 99 | . | .
COC(=O)c1sc(NC(=O)C2CCCO2)c(C(=O)OC)c1C (stereo unspecified) | 1 | 0 | 99 | 11 | .
O=C(CN1CCN(Cc2ccccc2)CC1)N/N=C/C=C/c1ccccc1[N+](=O)[O-] | 43 | -2 | 104 | 0 | -14
Cc1cc(C)n(Cc2ccc(C(=O)O)cc2)n1 | 7 | 1 | 87 | 13 | .
COCCCNC(=O)c1ccc2c(c1)nc(C)n2-c1cccc(C)c1 | 16 | 2 | 108 | -9 | .
Cc1cccc(N2CCN(S(=O)(=O)c3ccc4c(c3)C(C)(C)C(=O)N4C)CC2)c1C | -14 | 1 | 99 | 25 | .
CCC(=O)C1CCCN(C(=O)CCc2nnc(-c3ccc(C(C)=O)s3)o2)C1 (stereo unspecified) | -71 | -1 | 101 | 9 | .
COC(=O)CCC(C)C1CCC2C3C(OC(C)=O)CC4CC(O)CCC4(C)C3CC(O)C12C (stereo unspecified) | . | . | 104 | . | .
O=C(COC(=O)c1ccccc1C(=O)c1ccc(Cl)c([N+](=O)[O-])c1)NC1CCCCCC1 | 62* | 0 | 110 | 12 | 32
COc1ccc(C(=O)/C=C/C(=O)N(CC(=O)NC2CCCCC2)Cc2cccs2)c(O)c1 | 63* | 26 | 106 | 29 | 28
Cc1ccc(S(=O)(=O)N2[C@@H](c3ccc(C(C)C)cc3)C(C(=O)O)=C[C@H]2C(C)(C)C)cc1 | 29 | 6 | 111 | . | 9
Cc1ccc([C@H]2C(C(=O)O)=CC[C@@H](c3ccc(Cl)cc3)N2S(=O)(=O)c2ccc(C)cc2)cc1 | -27 | 10 | 113 | . | .
CC1=C(C(=O)Nc2ccc(F)cc2)C(c2cccc(C)c2)n2nc(CCCO)nc2N1 (stereo unspecified) | 51* | 0 | 105 | 6 | -4
CSc1nc(N)nc2c1ncn2CC(=O)N[C@H](C)c1cccc2ccccc12 | 54* | 6 | 97 | . | 3
CCn1nnnc1SCC(=O)Nc1sc(C)c(C)c1C#N | 94* | 2 | 103 | 28 | -1
CC1CCCC(C)N1C(=O)COC(=O)c1ccccc1O (stereo unspecified) | -3 | 1 | 125 | . | 7
O=C(NC1CCCC1)C(c1ccc(F)cc1)N(C(=O)c1csnn1)C1CC1 (stereo unspecified) | 5 | -2 | . | 19 | .
c1ccc2[nH]c(SCc3cn4ccccc4n3)nc2c1 | -4 | -2 | 93 | -11 | .
SMILES | VLA-4 inh | NTR1 agonist | Pemphigus Ab inh | AI-2 QS modul | VLA-4 allo CP
Cc1cc(C(=O)CCC(=O)N(C)CC2COc3ccccc3O2)c(C)s1 (stereo unspecified) | . | . | 107 | . | .
COc1ccc(C(=O)c2c3ccccc3[n+]([O-])n2CCCN)cc1 | -8 | 0 | 98 | 10 | .
CCOC(=O)CSc1ccc2nnc(-c3cccnc3)n2n1 | -24 | -2 | 101 | 5 | 9
COc1cc(N)c(Cl)cc1C(=O)OCC(=O)NCC1CCCCC1 | 11 | 0 | 119 | . | 5
COc1ccc(O)c(/C=N/NC(=S)NCCc2ccccc2)c1 | 10 | 27 | 92 | 21 | .
C[C@@H]1CN([C@H](C)CO)S(=O)(=O)c2ccc(Br)cc2O[C@H]1CN(C)C(=O)Cc1ccccn1 | . | . | 103 | . | .
OCCN1CCN(c2nc(NCc3ccco3)c3ccccc3n2)CC1 | 16 | -1 | 99 | 31 | .
Cc1ccc([N+](=O)[O-])cc1N(CC(=O)N1CCCCC1)S(C)(=O)=O | 53* | 1 | 104 | 25 | -3
Nc1cc(Cl)ccc1C(=O)OCC(=O)N1CCCCCC1 | 14 | -1 | 102 | . | -10
CN(C)/C(=C\C(=O)c1ccccc1)C(=O)c1ccccc1 | . | . | 85 | . | -8

Screening results: PubChem BioAssay, several laboratories
